# Test results published in PubChem BioAssay (Tox21).
# “And” between values parts separate entries of the source, which are not always exact repeats. Identical values can stand only once. Inconclusive results are not listed. Entries that show only a call come without a potency. Some structures have more than one record in an assay (separate samples or runs), and their calls can disagree. The source made the active and inactive calls. Unless noted, calls come from the whole dose curve; as a rule, active = well fitted curve in the direction sought with a large enough effect in the repeat runs; inconclusive = weak or mixed curves; inactive = no such curve, though single readings can be large; an effect the other way counts as inactive or inconclusive.
# Columns and labels:
# [1] = qHTS assay to identify small molecule antagonists of the glucocorticoid receptor (GR) signaling pathway - cell viability counter screen (AID 720693); note: nearly all actives have a fitted effect of over 55% in size
# [2] = qHTS assay for identifying genotoxic compounds that show differential cytotoxicity against isogenic chicken DT40 cell lines with known DNA damage response pathways - wild type cell line (AID 743012); note: nearly all actives have a fitted effect of over 60% in size; note: potency is the fitted concentration of half-maximal effect
# Method in brief: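 Parental DNA repair-proficient DT40 cells, 300 per well, were pre-incubated ~0.5 h at 37 C/5% CO2, pin-dosed with compounds in DMSO, then incubated 40 h. Viability was read as CellTiter-Glo luminescence after 30 min at room temperature.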
# [3] = qHTS assay for identifying genotoxic compounds that show differential cytotoxicity against isogenic chicken DT40 cell lines with known DNA damage response pathways - Rev3 mutant cell line (AID 743014); note: nearly all actives have a fitted effect of over 55% in size; note: potency is the fitted concentration of half-maximal effect
# [4] = qHTS assay for identifying genotoxic compounds that show differential cytotoxicity against isogenic chicken DT40 cell lines with known DNA damage response pathways - Rad54/Ku70 mutant cell line (AID 743015); note: nearly all actives have a fitted effect of over 60% in size; note: potency is the fitted concentration of half-maximal effect
# [5] = qHTS assay to identify small molecule antagonists of the androgen receptor (AR) signaling pathway - cell viability counter screen (AID 743033; note: nearly all actives have a fitted effect of over 45% in size)
# [6] = molecular target: Androgen receptor (Homo sapiens) (UniProt P10275); assay: qHTS assay to identify small molecule agonists of the androgen receptor (AR) signaling pathway (AID 743036; active = well fitted activation curve with a large enough effect in the signal ratio in the repeat runs, with a control signal flat, not every such curve was filed as active; the % refers to the signal ratio)
# Method in brief: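 In this Tox21 qHTS, 2,000 HEK293 AR-bla cells per well were incubated with compounds for 16 h at 37C and 5% CO2. Fluorescence intensity was recorded 2 h after adding LiveBLAzer B/G FRET substrate at room temperature.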
# [7] = molecular target: Androgen receptor (Homo sapiens) (UniProt P10275); assay: qHTS assay to identify small molecule agonists of the androgen receptor (AR) signaling pathway using the MDA cell line (AID 743040; note: nearly all actives have a fitted effect of over 20% in size)
# Method in brief: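 After a 5 h incubation at 37C and 0% CO2, MDA-kb2 reporter cells were dosed with compounds in DMSO and kept 16 h under the same conditions. Luciferase activity was then read as luminescence with ONE-Glo.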
# [8] = qHTS assay to identify small molecule antagonists of the androgen receptor (AR) signaling pathway using the MDA cell line - cell viability counter screen (AID 743041; note: nearly all actives have a fitted effect of over 45% in size)
# Method in brief: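 R1881-driven MDA-kb2 AR-luc cells, 3,000/well, were dosed with library compounds for 16 h; cell health came from CellTiter-Fluor fluorescence in the reporter wells.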
# [9] = molecular target: Androgen receptor (Homo sapiens) (UniProt P10275); assay: qHTS assay to identify small molecule antagonists of the androgen receptor (AR) signaling pathway using the MDA cell line (AID 743042; note: nearly all actives have a fitted effect of over 55% in size)
# Method in brief: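 Antagonist mode: compounds plus R1881 agonist added to MDA-kb2 AR-luc cells, incubated 16 h at 37C. Luciferase reporter luminescence quantified, with multiplexed CellTiter-Fluor readout for cell viability.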
# [10] = qHTS assay to identify small molecule antagonists of the thyroid receptor (TR) signaling pathway - cell viability counter screen (AID 743064); note: nearly all actives have a fitted effect of over 50% in size
# Method in brief: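 Counter screen for cytotoxicity: compound plus T3 (1 nM final) on GH3.TRE-Luc cells, 23.5 h at 37 °C, then fluorescence viability readout with CellTiter-Fluor.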
# Androgen receptor (Homo sapiens), sequence (P10275 whole entry, looked up): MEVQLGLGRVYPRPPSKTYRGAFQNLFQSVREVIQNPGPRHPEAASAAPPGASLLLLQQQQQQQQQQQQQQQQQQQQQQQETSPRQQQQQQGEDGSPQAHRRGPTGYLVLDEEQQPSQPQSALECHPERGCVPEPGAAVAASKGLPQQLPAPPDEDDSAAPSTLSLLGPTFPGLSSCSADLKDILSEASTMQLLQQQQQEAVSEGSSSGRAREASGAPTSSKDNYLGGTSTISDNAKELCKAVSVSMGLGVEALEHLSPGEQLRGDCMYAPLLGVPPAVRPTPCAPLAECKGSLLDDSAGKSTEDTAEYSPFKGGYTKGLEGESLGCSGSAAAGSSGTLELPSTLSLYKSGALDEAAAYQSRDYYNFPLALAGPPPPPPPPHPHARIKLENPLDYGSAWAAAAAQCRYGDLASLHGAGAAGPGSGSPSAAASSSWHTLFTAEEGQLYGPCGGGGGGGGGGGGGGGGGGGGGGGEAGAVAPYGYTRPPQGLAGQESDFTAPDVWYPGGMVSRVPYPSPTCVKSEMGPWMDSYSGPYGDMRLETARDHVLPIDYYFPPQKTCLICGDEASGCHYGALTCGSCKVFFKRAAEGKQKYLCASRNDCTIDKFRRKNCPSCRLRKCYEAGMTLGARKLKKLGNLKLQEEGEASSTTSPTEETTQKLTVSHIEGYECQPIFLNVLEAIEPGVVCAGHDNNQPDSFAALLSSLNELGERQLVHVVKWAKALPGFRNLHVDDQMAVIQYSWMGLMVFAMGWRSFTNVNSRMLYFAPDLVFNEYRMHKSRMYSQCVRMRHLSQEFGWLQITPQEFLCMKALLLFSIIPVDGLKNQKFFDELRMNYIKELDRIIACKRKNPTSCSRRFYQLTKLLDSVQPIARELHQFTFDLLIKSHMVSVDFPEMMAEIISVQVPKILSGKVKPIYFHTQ
smiles,measurement,setting,value
CC[C@H](N)c1ccccc1,Potency,[1],inactive
same,Potency,[2],inactive
same,Potency,[3],inactive
same,Potency,[4],inactive
same,Potency,[5],inactive
same,outcome,[6],inactive
same,outcome,[7],inactive
same,Potency,[8],inactive
same,Potency,[9],inactive
same,Potency,[10],inactive
COP(=O)(OC)O/C(C)=C/C(=O)N(C)C,Potency,[1],inactive
same,Potency,[2],inactive
same,Potency,[3],inactive
same,Potency,[4],inactive
same,Potency,[5],inactive
same,Potency,[8],inactive
same,Potency,[10],inactive
CC(=NC#N)N(C)Cc1ccc(Cl)nc1,Potency,[1],inactive
same,Potency,[2],inactive
same,Potency,[3],inactive
same,Potency,[4],inactive
same,Potency,[5],inactive
same,Potency,[8],inactive
same,Potency,[10],inactive
CCOC(=O)CC(SP(=S)(OC)OC)C(=O)OCC (stereo not drawn),Potency,[1],inactive
same,Potency,[2],inactive
same,Potency,[3],inactive and 64.8 µM (active)
same,Potency,[4],inactive and 58.8 µM (active)
same,Potency,[5],inactive
same,outcome,[6],inactive
same,outcome,[7],inactive
same,Potency,[8],inactive
same,Potency,[9],inactive
same,Potency,[10],inactive
COC(=O)c1ccccc1CS(=O)(=O)NC(=O)Nc1nc(OC)cc(OC)n1,Potency,[1],inactive
same,Potency,[2],inactive
same,Potency,[3],inactive
same,Potency,[4],inactive
same,Potency,[5],inactive
same,Potency,[8],inactive
same,Potency,[10],inactive
CCC1(c2ccccc2)CCC(=O)NC1=O (stereo not drawn),Potency,[1],inactive
same,Potency,[2],inactive
same,Potency,[3],inactive
same,Potency,[4],inactive
same,Potency,[5],inactive
same,outcome,[6],inactive
same,outcome,[7],inactive
same,Potency,[8],inactive
same,Potency,[9],inactive
same,Potency,[10],inactive
CN(C)C1CCCCC1,Potency,[1],inactive
same,Potency,[2],inactive
same,Potency,[3],inactive
same,Potency,[4],inactive
same,Potency,[5],inactive
same,Potency,[8],inactive
Brc1c(Br)c(Br)c(Br)c(Br)c1Br,"viability change, negative = cytotoxic",[1],-0.032% [at 7.04 µM] (inactive)
same,"activity change, negative = cytotoxicity",[2],-12.6% [at 8.52 µM] (inactive)
same,"activity, negative = cytotoxicity",[3],4.56% [at 8.53 µM] (inactive)
same,"activity change, negative = cytotoxicity",[4],8.63% [at 8.55 µM] (inactive)
same,"activity change, negative = cytotoxicity",[5],-0.0996% [at 7.04 µM] (inactive)
same,"viability change, negative = cytotoxic",[8],1.47% [at 8.47 µM] (inactive)
CN1C(=O)COc2c(C(=O)NC3CN4CCC3CC4)cc(Cl)cc21 (stereo not drawn),Potency,[1],inactive
same,Potency,[2],inactive
same,Potency,[3],inactive
same,Potency,[4],inactive
same,Potency,[5],inactive
same,Potency,[8],inactive
COP(=O)(O)OC,Potency,[1],inactive
same,Potency,[2],inactive
same,Potency,[3],inactive
same,Potency,[4],inactive
same,Potency,[5],inactive
same,outcome,[6],inactive
same,outcome,[7],inactive
same,Potency,[8],inactive
same,Potency,[9],inactive
same,Potency,[10],inactive
CC(C)[C@]12CC(=O)[C@H](C)[C@H]1C2,Potency,[1],inactive
same,Potency,[2],inactive
same,Potency,[3],inactive
same,Potency,[4],inactive
same,Potency,[5],inactive
same,Potency,[8],inactive
same,Potency,[10],inactive
CON(C)C(=O)Nc1ccc(Br)cc1,Potency,[1],inactive
same,Potency,[2],inactive
same,Potency,[3],inactive
same,Potency,[4],inactive
same,Potency,[5],inactive
same,Potency,[8],inactive
same,Potency,[10],inactive
CC(C)(C)NC[C@H](O)c1ccc(O)cc1Cl,Potency,[1],inactive
same,Potency,[2],inactive
same,Potency,[3],inactive
same,Potency,[4],inactive
same,Potency,[5],inactive
same,Potency,[8],inactive
same,Potency,[10],inactive
CCN(CC)CCOC(=O)C(O)(c1ccccc1)c1ccccc1,Potency,[1],inactive
same,Potency,[2],inactive
same,Potency,[3],inactive
same,Potency,[4],inactive
same,Potency,[5],inactive
same,Potency,[10],inactive
CCCCCCC1CCOC1=O (stereo not drawn),Potency,[1],inactive
same,Potency,[2],inactive
same,Potency,[3],inactive
same,Potency,[4],inactive
same,Potency,[5],inactive
same,Potency,[8],inactive
same,Potency,[10],inactive
c1ccc2c(c1)CCNC2,Potency,[1],inactive
same,Potency,[2],inactive
same,Potency,[3],inactive
same,Potency,[4],inactive
same,Potency,[5],inactive
same,Potency,[8],inactive
same,Potency,[10],inactive
CCOC(=O)C(SP(=S)(OC)OC)c1ccccc1 (stereo not drawn),Potency,[1],inactive
same,Potency,[2],inactive
same,Potency,[3],inactive
same,Potency,[4],inactive
same,Potency,[5],inactive
same,Potency,[8],inactive
same,Potency,[10],inactive
CC#Cc1cc(C)nc(Nc2ccccc2)n1,Potency,[1],inactive
same,Potency,[2],54.4 µM (active)
same,Potency,[3],61.1 µM (active)
same,Potency,[4],54.4 µM (active)
same,Potency,[5],inactive
same,Potency,[8],inactive
same,Potency,[10],inactive
BrCCc1ccccc1,Potency,[1],inactive
same,Potency,[2],inactive
same,Potency,[3],inactive
same,Potency,[4],inactive
same,Potency,[5],inactive
same,Potency,[8],inactive
same,Potency,[10],inactive
O=C(Cl)CCl,Potency,[1],inactive
same,Potency,[2],inactive
same,Potency,[3],inactive
same,Potency,[4],inactive
same,Potency,[5],inactive
same,Potency,[8],inactive
same,Potency,[10],inactive
Oc1ccc2c3c1O[C@H]1[C@@H](O)C=C[C@H]4[C@@H](C2)NCC[C@@]341,Potency,[1],inactive
same,Potency,[2],inactive
same,Potency,[3],inactive
same,Potency,[4],inactive
same,Potency,[5],inactive
same,Potency,[10],inactive
Cc1cc(OC(=O)N(C)C)nn1C(=O)N(C)C,Potency,[1],inactive
same,Potency,[2],inactive
same,Potency,[3],inactive
same,Potency,[4],inactive
same,Potency,[5],inactive
same,Potency,[10],inactive
O=C(NC(O)C(Cl)(Cl)Cl)NC(O)C(Cl)(Cl)Cl (stereo not drawn),Potency,[1],inactive
same,Potency,[2],inactive
same,Potency,[3],inactive
same,Potency,[4],inactive
same,Potency,[5],inactive
same,Potency,[8],inactive
same,Potency,[10],inactive
COc1cc(CCN)cc(OC)c1OC,Potency,[1],inactive
same,Potency,[2],inactive
same,Potency,[3],inactive
same,Potency,[4],inactive
same,Potency,[5],inactive
same,Potency,[8],inactive
same,Potency,[10],inactive
O=C(O)c1c(Cl)ccc2cc(Cl)cnc12,Potency,[1],inactive
same,Potency,[2],inactive
same,Potency,[3],inactive
same,Potency,[4],inactive
same,Potency,[5],inactive
same,Potency,[8],inactive
same,Potency,[10],inactive
CC(=O)CN(CC(C)=O)N=O,Potency,[1],inactive
same,Potency,[2],inactive
same,Potency,[3],inactive
same,Potency,[4],inactive
same,Potency,[5],inactive
same,Potency,[8],inactive
same,Potency,[10],inactive
O=C1CC(=O)NC(=O)N1,Potency,[1],inactive
same,Potency,[2],inactive
same,Potency,[3],inactive
same,Potency,[4],inactive
same,Potency,[5],inactive
same,Potency,[8],inactive
same,Potency,[10],inactive
CCOC(=O)CCl,Potency,[1],inactive
same,Potency,[2],inactive
same,Potency,[3],inactive
same,Potency,[4],inactive
same,Potency,[5],inactive
same,Potency,[10],inactive
NC(=O)CS(=O)C(c1ccccc1)c1ccccc1 (stereo not drawn),Potency,[1],inactive
same,Potency,[2],inactive
same,Potency,[3],inactive
same,Potency,[4],inactive
same,Potency,[5],inactive
same,Potency,[8],inactive
same,Potency,[10],inactive
